Assay outcomes from PubChem.
This is a sample that favours compounds with a hit; in the whole collection about 3.5% have one here.
GPR151 activ – human GPR151 activation; Q8TDV0; PathHunter beta-arrestin GPR151 cells, luminescence; AID 1508602; 650,000 tested, 1% active; activation, % at 11.2 µM; in the data active = activation above about 4.9%;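 note: 0% = median of compound wells and 100% = cells with positive control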
FBW7 activator – activators of human E3 ligase FBW7. 650,000 tested, 0.13% active. normalized activity (activation), % at 26.1 µM. AID 1259310. AlphaScreen FBW7–phospho-cyclin E peptide binding, activator screen. Q969H0; in the data active = normalized activity above about 1.9%;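 note: purified mutant Fbw7 with reduced substrate affinity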
TEAD-YAP inh – TEAD-YAP interaction inhibition; 640,000 tested, 1.4% active; HEK-TIYL cells, TEAD-Gal4/YAP UAS-luciferase luminescence; inhibition, % at 9.12 µM; AID 1259422; in the data active = inhibition above about 32%;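 note: 0% = median of test compound wells and 100% = reference inhibitor wells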
MITF inh – blocks human microphthalmia-associated transcription factor | O75030 | AlphaScreen MITF homodimerization, bead proximity signal | inhibition, % at 2.6 µM | 650,000 tested, 0.91% active | AID 1259374; in the data active = inhibition above about 50%;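 note: 0% = vehicle wells with protein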
GPR151 conf act – human GPR151 activation, confirmation screen | AID 1508609 | 6,700 tested, under 10 active | shares compounds with GPR151 activ | GPR151 PathHunter beta-arrestin cells, luminescence, 90 min; % of EA-reagent control over plate median | activation, % at 11.2 µM;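 active = mean percent activation across replicates above the confirmation screen cutoff of 4.91%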
GPR119 counter – activates human GPR119 in a GPR151 counter-screen; GPR119 PathHunter beta-arrestin cells, luminescence, 90 min; 0 = compound-well median, 100 = enzyme-acceptor control; shares compounds with GPR151 activ; 6,700 tested, 0.3% active; activation, % at 11.2 µM;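 active = mean percent activation in the counterscreen above 29.09%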;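 note: counterscreen on off-target GPR119 to flag nonselective hits from the GPR151 activator screen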
Target sequence (Q8TDV5 whole entry, looked up): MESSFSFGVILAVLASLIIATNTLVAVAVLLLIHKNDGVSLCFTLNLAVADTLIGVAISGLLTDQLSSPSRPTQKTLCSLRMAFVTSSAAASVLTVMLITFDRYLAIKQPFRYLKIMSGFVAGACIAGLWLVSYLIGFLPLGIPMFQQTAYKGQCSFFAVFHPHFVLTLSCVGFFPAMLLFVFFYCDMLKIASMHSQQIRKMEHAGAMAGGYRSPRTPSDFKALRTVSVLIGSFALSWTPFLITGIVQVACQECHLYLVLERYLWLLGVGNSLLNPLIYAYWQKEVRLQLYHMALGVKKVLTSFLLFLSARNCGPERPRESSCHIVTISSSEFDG
* hit, by the source's call; ! = a repeat was not active.

O=[N+]([O-])c1ccc(C2NN=C(Cc3ccccc3)S2)cc1 (stereo not drawn) was read as GPR151 activ -1, FBW7 activator 0, TEAD-YAP inh -43 and MITF inh -7.
`CN(C)CCn1c(=N)n(CC(O)c2ccco2)c2ccccc21` (stereo not drawn) gave GPR151 activ 0, FBW7 activator 0, TEAD-YAP inh -3 and MITF inh 13.
`COc1ccc2nc3sc(C(=O)Nc4ccc5c(c4)OCCO5)cc3cc2c1` gave GPR151 activ 0, FBW7 activator 0, TEAD-YAP inh -11 and MITF inh -7.
For CC1(C)CC(=O)N(CC(=O)N2CCCCC2)c2ccccc2S1 the results were GPR151 activ 5.7*, FBW7 activator 1, TEAD-YAP inh -5, MITF inh 9, GPR151 conf act -1 and GPR119 counter -2.
For CCN1/C(=C/c2ccc3cc(OC)ccc3[n+]2CC)Sc2ccc(C3CCCCC3)cc21 the results were GPR151 activ 9.3*, FBW7 activator -1, TEAD-YAP inh 88*, MITF inh 24, GPR151 conf act -1 and GPR119 counter -3.
Screening CCCN(CCC)CCCNC(=O)c1nn(-c2ccc(OC)cc2)c(=O)c2ccccc12 returned GPR151 activ -2, FBW7 activator 0, TEAD-YAP inh 2 and MITF inh 15.
For O=C(Cc1cc(=O)[nH]c(=O)[nH]1)NCc1ccc2c(c1)OCO2 the results were GPR151 activ 8.6*, FBW7 activator 0, TEAD-YAP inh 2, MITF inh 10, GPR151 conf act 0 and GPR119 counter 5.
Cc1cc(C)cc(N=C2NC(=O)/C(=C/c3ccc(OCc4ccc(Br)cc4)cc3)S2)c1 was read as GPR151 activ 5.7*, FBW7 activator 0, TEAD-YAP inh 2, MITF inh -2, GPR151 conf act 0 and GPR119 counter 11.
For COc1ccc(C[C@@H]2NC(=O)[C@H]3CN(C(=O)c4cc(Cl)cc(Cl)c4)CCN3C2=O)cc1 the results were GPR151 activ 7.4*, FBW7 activator 0, TEAD-YAP inh -1, MITF inh 11, GPR151 conf act 1 and GPR119 counter 13.
For CCc1cccc(NC(=O)CN(C2=NC3CS(=O)(=O)CC3S2)c2cccc(C)c2)c1 (stereo not drawn) the results were GPR151 activ 13*, FBW7 activator -1, TEAD-YAP inh 7, MITF inh 0, GPR151 conf act 1 and GPR119 counter -16.
`O=C(CSc1nnnn1-c1ccccc1)Nc1ccc(O)cc1` gave GPR151 activ -1, FBW7 activator 0, TEAD-YAP inh 10 and MITF inh -17.
Screening Cc1ccc(-n2cnnn2)c(S(=O)(=O)N2CCOCC2)c1 returned GPR151 activ 5.4*, FBW7 activator 0, TEAD-YAP inh 6, MITF inh 1, GPR151 conf act 0 and GPR119 counter 6.
Screening COC(=O)c1ccccc1S(=O)(=O)N1CCC(C(=O)O)CC1 returned GPR151 activ 1, FBW7 activator 0, TEAD-YAP inh 2 and MITF inh -4.
`CC1=C(C)SC(=C(C#N)c2nnc(N3CCOCC3)n2-c2ccccc2)S1` gave GPR151 activ 5.4*, FBW7 activator 0, TEAD-YAP inh 6, MITF inh -1, GPR151 conf act 0 and GPR119 counter -2.
For CC1C2NC(=S)NC1(C)Oc1ccccc12 (stereo not drawn) the results were GPR151 activ 7.4*, FBW7 activator 0, TEAD-YAP inh 1, MITF inh 8, GPR151 conf act 0 and GPR119 counter 9.
CC1=C(C(=O)OC2CCCC2)C(c2cccc(Cl)c2Cl)C2=C(CCCC2=O)N1 (stereo not drawn) was read as GPR151 activ -1, FBW7 activator 0, TEAD-YAP inh 1 and MITF inh 8.
Screening O=c1c2sc3ccc([N+](=O)[O-])cc3c2[nH]c(=S)n1Cc1ccccn1 returned GPR151 activ 8.8*, FBW7 activator 0, TEAD-YAP inh 2, MITF inh 6, GPR151 conf act -1 and GPR119 counter -8.
Screening COc1cccc(-n2nnc3c(N4CCN(S(=O)(=O)c5cc(F)ccc5F)CC4)ncnc32)c1 returned GPR151 activ 6.0*, FBW7 activator 0, TEAD-YAP inh 2, MITF inh -5, GPR151 conf act -1 and GPR119 counter -4.
`CC(=O)Nc1ccc(Nc2nc(N3CCOCC3)nc(N3CCOCC3)n2)cc1` gave GPR151 activ -1, FBW7 activator 0, TEAD-YAP inh -5 and MITF inh 7.
Screening O=C(NCC12C=CC(O1)C1C(=O)N(c3ccc(Cl)cc3)C(=O)C12)c1ccco1 (stereo not drawn) returned GPR151 activ 0, FBW7 activator 0, TEAD-YAP inh 2 and MITF inh 6.
